# Tg IFNy HTS = blocks Toxoplasma gondii growth in the presence of IFN-gamma | Toxoplasma gondii growth in IFN-gamma-treated host cells; active compounds read low | activity change, negative = inhibition, % (concentration not given with the values) | 69,000 compounds, 3.8% hits | AID 1259416; in the data active = activity change below about -70%, passing the limit was not always enough;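 note: host cells are HeLa cells infected with Toxoplasma gondii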
# * marks the source's active call; other numbers are inactive results; ! = a repeat was not active. The entries come from a sample that favours hits as a whole.
SMILES,Tg IFNy HTS
O=C(c1ccc(-c2ccc(-c3ccn[nH]3)cc2)o1)N1CCCC1,302
CCc1cccc(NC(=O)CN2C(=O)CCc3cc(S(=O)(=O)N4CCC(C)CC4)ccc32)c1,-127*
Cc1cccc(-c2nc(C)c(CCNC(=O)C(=O)Nc3c(C)cc(C)cc3C)s2)c1,-79*
COc1cccc(CN(C)Cc2ncc[nH]2)c1O,73
Cc1nc2ccccc2n1CC(O)Cn1c2ccccc2c2ccccc21 (stereo unspecified),-1
COc1ccccc1C(=O)NCCc1sc(-c2ccc(Cl)cc2)nc1C,-107*
COCC(=O)N1CC[C@@H](O)[C@@H]1Cc1cnn(C)c1,-34
COc1cccc(CNC(=O)c2nc(-c3ccc(C)cc3)n3c2CCCCC3)c1,-108*
O=C(Nc1cccc(Cl)c1)c1c(O)c2cccnc2n(-c2cccc(F)c2)c1=O,-32
O=C(O)CSc1nc(Nc2ccccc2)nc(N2CCOCC2)n1,-31
O=C(c1cccnc1)N1CCc2c([nH]c3ccccc23)C1c1ccc(F)cc1 (stereo unspecified),76
Cn1nccc1C(NC(=O)C1Cc2cc(Cl)ccc2O1)c1ccccc1 (stereo unspecified),-22
CCN1CC[C@@]2(CN(C(=O)[C@H]3CCCO3)C[C@H]2c2ccccc2)C1=O,-3
COc1cccc(C(=O)N2CCc3c([nH]c4ccccc34)C2c2ccc(SC)cc2)c1 (stereo unspecified),-63
O=C(NCCc1csc(-c2ccc(F)cc2)n1)C12CC3CC(CC(C3)C1)C2,-11
Cc1cnc(N2CCc3[nH]nc(C(C)C)c3C2)nc1N(C)C,-24
CCOCC1COCCC12CCN(C(=O)C1CC(F)(F)C1)CC2 (stereo unspecified),60
CC(=O)NCc1noc2c1CN(c1ncccn1)CC2,3
O=C(Nc1cnn(Cc2ccccc2F)c1)c1ccc(N2CCCCC2)cc1,-95*
Cc1ccc2c(c1)NC1(CCN(S(=O)(=O)c3ccc(NC(=O)CC(C)C)cc3)CC1)c1cccn1-2,26
NCC1Cc2c(ccc3cc(-c4ccncc4)ccc23)O1 (stereo unspecified),-86*
COc1ccc(-c2nc(C)c(CCNS(=O)(=O)c3cc(Cl)ccc3Cl)s2)cc1,410
CCOC(=O)c1nc(N2CCC(Cc3ccccc3)CC2)c2ccccc2n1,-27
Cc1cc(C)c(S(=O)(=O)NCCc2csc(-c3ccc(F)cc3)n2)c(C)c1,84
CN(C)CCNC(=O)c1cc(-c2cnc(-c3ccnn3C)nc2)cn1CC1CC1,1
SMILES,Tg IFNy HTS
CCOC(=O)CN1N=NC2C(=O)N(c3ccccc3)C(=O)C21 (stereo unspecified),-1
CCOC(=O)c1nn(Cc2ccccc2)c2c1CN(C(=O)Cc1cccs1)CC2,-43
Cc1oc(-c2ccccc2Cl)nc1CN1C(=O)C(O)(c2ccccc2)c2ccccc21 (stereo unspecified),-96*
Cc1ccc(CC(=O)N2CC[C@H]3[C@@H]2CCN3c2ncccn2)cc1,7
c1ccc(CN2CCC(NCc3ccc4nonc4c3)CC2)nc1,-4
Cc1ccc(C(=O)N(C)C(C)c2ccon2)cc1N1CCNC1=O (stereo unspecified),2
O=C(Nc1cnn(Cc2ccccc2F)c1)c1cc(-c2ccc(Cl)cc2)on1,-24
Cc1ccc(NC(=O)CS(=O)CC(=O)Nc2ccc3c(c2)CCC3)cc1Cl (stereo unspecified),-88*
Cn1nc(C(=O)N2CCOCC2)c2c1CN(Cc1ccoc1)C2,1
O=C(CSc1nnnn1-c1ccc2ccccc2c1)NCc1ccco1,48
CC1(C(=O)NCc2ccc(F)cc2F)CCN(C(=O)c2ccccc2)CC1,30
CN(Cc1ncc[nH]1)C(=O)c1ncc(F)cc1F,-7
Fc1cccc(CSc2nc(NCc3ccc(Cl)cc3)c3ccccc3n2)c1,4
O=C(NC1CCCCNC1=O)c1cn(S(=O)(=O)c2ccccc2)c2ccccc12 (stereo unspecified),-41
COc1cc(C2c3c([nH]c(=O)[nH]c3=O)Nc3ccc4ccccc4c32)ccc1OC(C)=O (stereo unspecified),-112*
COc1ccc(-c2noc(-c3c(O)c4ccc(F)cc4n(C)c3=O)n2)cc1,95
N#Cc1c(N2C(=O)C3C4c5ccccc5C(c5ccccc54)C3C2=O)sc2c1CCC2 (stereo unspecified),-79*
CCOC(=O)C1CCN(C(=O)c2sc(-c3cn(C(C)C)c4ncccc34)nc2C)CC1,-51
O=C(/C=C\n1cnc(-c2cc(C(F)(F)F)cc(C(F)(F)F)c2)n1)N1CC(F)(F)C1,-80*
CCOC(=O)c1n[nH]c(=S)[nH]c1=O,5
CCOc1ccc(-c2nc(Cn3nnc(C(=O)Nc4cc(Cl)ccc4C)c3C)c(C)o2)cc1,27
COc1ccc(-c2nc(C)c(CCNS(=O)(=O)c3ccc4ccccc4c3)s2)cc1OC,-29
O=C(CC1CCCCC1)N1CCC2(CC1)Nc1ccc(Cl)cc1-n1cccc12,-35
Cc1cccc(-c2nc(C)c(CCNC(=O)C(=O)Nc3c(C)cccc3C)s2)c1,11

# Compound activity as filed in PubChem.
